# Columns and labels:
# Conditions in all cases: 10 µM; exposure time: 3 h pre-incubation + 3 h imaging
# [1] = tested on: Danio rerio larvae (5 dpf); experiment: optomotor response to red moving lines, difference vs DMSO (percentage points (treated minus DMSO)); higher = more of the behaviour than the DMSO vehicle control
# Summary of the method: (§1)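 5-dpf wild-type zebrafish larvae in 96-well ProxiPlates were exposed to library drugs at 10 µM (diluted 1000× from DMSO stocks into egg water). There were 48 larvae per drug, exposed 3 h before and 3 h during imaging at 28.5 °C. Images taken every 6 s covered a 3-h program of rest, moving coloured lines and acoustic pulses, and an ImageJ macro scored movement and upper-half location. Each behaviour score is the treated-group mean minus the DMSO vehicle mean, in percentage points.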
# [2] = tested on: Danio rerio larvae (5 dpf); experiment: activity during first hour (no stimuli), difference vs DMSO (percentage points (treated minus DMSO)); higher = more of the behaviour than the DMSO vehicle control
# Summary of the method: as §1
# [3] = tested on: Danio rerio larvae (5 dpf); experiment: startle response to 20-s acoustic pulses, difference vs DMSO (percentage points (treated minus DMSO)); higher = more of the behaviour than the DMSO vehicle control
# Summary of the method: as §1
# [4] = tested on: Danio rerio larvae (5 dpf); experiment: habituation to 1-s acoustic pulses, difference vs DMSO (percentage points (treated minus DMSO)); higher = more of the behaviour than the DMSO vehicle control
# Summary of the method: as §1
# [5] = tested on: Danio rerio larvae (5 dpf); experiment: excitability to 1-s acoustic pulses, difference vs DMSO (percentage points (treated minus DMSO)); higher = more of the behaviour than the DMSO vehicle control
# Summary of the method: as §1
# [6] = tested on: Danio rerio larvae (5 dpf); experiment: activity during period 15 (no stimuli), difference vs DMSO (percentage points (treated minus DMSO)); higher = more of the behaviour than the DMSO vehicle control
# Summary of the method: as §1
# [7] = tested on: Danio rerio larvae (5 dpf); experiment: optomotor response to blue moving lines, difference vs DMSO (percentage points (treated minus DMSO)); higher = more of the behaviour than the DMSO vehicle control
# Summary of the method: as §1
# [8] = tested on: Danio rerio larvae (5 dpf); experiment: optomotor response to green moving lines, difference vs DMSO (percentage points (treated minus DMSO)); higher = more of the behaviour than the DMSO vehicle control
# Summary of the method: as §1
# [9] = tested on: Danio rerio larvae (5 dpf); experiment: optomotor response to fast red moving lines, difference vs DMSO (percentage points (treated minus DMSO)); higher = more of the behaviour than the DMSO vehicle control
# Summary of the method: as §1
structure (smiles),measurement,setting,value
CCCCc1nc(Cl)c(CO)n1Cc1ccc(-c2ccccc2-c2nnn[nH]2)cc1 [Losartan potassium],optomotor response to red moving lines,[1],-6.11
same,activity during first hour,[2],13
same,startle response to 20-s acoustic pulses,[3],-0.252
CO[C@H]1/C=C/O[C@@]2(C)Oc3c(C)c(O)c4c(O)c(c5c(nc6cc(C)ccn65)c4c3C2=O)NC(=O)/C(C)=C\C=C\[C@H](C)[C@H](O)[C@@H](C)[C@@H](O)[C@@H](C)[C@H](OC(C)=O)[C@@H]1C [Rifaximin],habituation to 1-s acoustic pulses,[4],-3.04
same,excitability to 1-s acoustic pulses,[5],4.07
same,activity during period 15,[6],-11.6
same,activity during first hour,[2],-0.0836
same,optomotor response to blue moving lines,[7],9.62
same,optomotor response to green moving lines,[8],0.563
CCCc1nc(C(C)(C)O)c(C(=O)O)n1Cc1ccc(-c2ccccc2-c2nnn[nH]2)cc1 [Olmesartan],activity during first hour,[2],12.1
same,optomotor response to blue moving lines,[7],3.07
same,optomotor response to green moving lines,[8],-2.59
same,startle response to 20-s acoustic pulses,[3],7.62
CN(CCOc1ccc(CC2SC(=O)NC2=O)cc1)c1ccccn1 (stereo not drawn) [Rosiglitazone],activity during first hour,[2],2.2
same,optomotor response to blue moving lines,[7],-12.4
same,optomotor response to green moving lines,[8],1.76
Cn1nnc2c(C(N)=O)ncn2c1=O [Temozolomide],optomotor response to red moving lines,[1],2.24
same,activity during period 15,[6],2.03
same,activity during first hour,[2],7.11
same,optomotor response to blue moving lines,[7],3.81
Cc1nnc(C(C)C)n1C1C[C@H]2CC[C@@H](C1)N2CC[C@H](NC(=O)C1CCC(F)(F)CC1)c1ccccc1 (stereo in doubt) [Maraviroc],excitability to 1-s acoustic pulses,[5],8.65
same,activity during first hour,[2],-3.61
same,optomotor response to blue moving lines,[7],-0.85
same,optomotor response to green moving lines,[8],3.11
same,startle response to 20-s acoustic pulses,[3],-4.61
same,optomotor response,[9],6.43
CC(c1cc2ccccc2s1)N(O)C(N)=O (stereo not drawn) [Zileuton],excitability to 1-s acoustic pulses,[5],4.34
same,optomotor response to red moving lines,[1],-7.52
same,activity during first hour,[2],-0.123
same,optomotor response to blue moving lines,[7],-7.52
same,optomotor response to green moving lines,[8],-11.3
Cc1c(-c2ccc(O)cc2)n(Cc2ccc(OCCN3CCCCCC3)cc2)c2ccc(O)cc12 [Bazedoxifene acetate],habituation to 1-s acoustic pulses,[4],0.273
same,optomotor response to red moving lines,[1],9.09
same,activity during first hour,[2],-12.7
CC(C)c1ccc2oc3nc(N)c(C(=O)O)cc3c(=O)c2c1 [Amlexanox],excitability to 1-s acoustic pulses,[5],6.32
same,optomotor response to red moving lines,[1],-3.59
same,activity during period 15,[6],7.93
same,activity during first hour,[2],6.6
same,startle response to 20-s acoustic pulses,[3],0.978
same,optomotor response,[9],-1.36
CN1CC[C@@H](NC(=O)Nc2ccc(C#N)cc2)C[C@@H]1c1nc2ccccc2[nH]1,activity during first hour,[2],-8.92
same,optomotor response to blue moving lines,[7],3.76
same,optomotor response to green moving lines,[8],-5.63
C[C@]12CCC(=O)C=C1CC[C@@H]1[C@@H]2[C@@H](O)C[C@@]2(C)[C@H]1CC[C@]2(O)C(=O)CO [Hydrocortisone],optomotor response to red moving lines,[1],13
same,activity during period 15,[6],-3.01
same,activity during first hour,[2],3.43
same,startle response to 20-s acoustic pulses,[3],0.897
same,optomotor response,[9],-1.8
